Shown are actives, neighbours in structure and some others; about 3.3% of the full set was active somewhere.
PLK1 PBD inh – Plk1 (human) PBD binding inhibition. inhibition, %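 (tested at about 20 µM)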. P53350. 97,000 tested, 0.13% active. Plk1 PBD phosphopeptide binding, fluorescence polarization; in the data active means inhibition above about 34%, passing the limit was not always enough
Smad3 inh – Smad3 (human) transcription factor binding inhibition. P84022. inhibition, % at 25 µM. TR-FRET Smad3/Dy647-FoxH1 peptide binding, europium anti-His. 88,000 tested, 0.29% active;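 active means compounds that reduce the energy-transfer binding signal between the protein and its labelled peptide by more than half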
ERa coact inh – ER-alpha (human) coactivator binding inhibition | P03372 | TR-FRET ER-alpha LBD / SRC-1 peptide, estradiol-bound | inhibition, % at 25.6 µM | 86,000 tested, 1.7% active | AID 629; in the data active means inhibition above about 50%
PLK1 kinase inh – blocks human PLK1 kinase activity. recombinant PLK1 kinase, TR-FRET peptide phosphorylation. AID 619. inhibition, % at 10 µM. 97,000 tested, 0.53% active. P53350;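 active means inhibition of 50% or more in the single-concentration screen; inactive means inhibition below 50%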
ERb SRC1 inh – ER-beta (human) coactivator binding inhibition | inhibition, % at 25.6 µM | AID 633 | TR-FRET ER-beta LBD / SRC1-Cy5 peptide binding; receptor agonist-loaded with 1 µM estradiol | 86,000 tested, 1.3% active | Q92731;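 active means compounds whose percent inhibition of the receptor-coactivator binding signal exceeds about 50% in the single-dose screen, limit read from the data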
Target sequence (Q92731 whole entry, looked up, the tested form may be a part): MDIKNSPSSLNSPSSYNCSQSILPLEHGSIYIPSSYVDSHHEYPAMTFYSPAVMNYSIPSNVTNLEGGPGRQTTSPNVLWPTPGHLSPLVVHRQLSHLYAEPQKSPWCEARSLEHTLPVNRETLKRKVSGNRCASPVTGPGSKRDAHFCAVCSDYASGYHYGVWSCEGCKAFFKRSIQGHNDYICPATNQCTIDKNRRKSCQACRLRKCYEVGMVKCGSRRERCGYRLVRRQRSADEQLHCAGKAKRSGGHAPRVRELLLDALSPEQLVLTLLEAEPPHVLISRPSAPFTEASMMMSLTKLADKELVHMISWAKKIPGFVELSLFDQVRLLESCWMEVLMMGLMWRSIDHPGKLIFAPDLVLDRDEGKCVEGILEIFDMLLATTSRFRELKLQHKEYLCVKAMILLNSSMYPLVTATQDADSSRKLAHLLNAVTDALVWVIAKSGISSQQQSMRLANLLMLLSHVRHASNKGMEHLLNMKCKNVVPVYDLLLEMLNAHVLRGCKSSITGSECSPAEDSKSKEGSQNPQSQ
ERa coact pot – ER-alpha (human) coactivator binding potentiation; P03372; TR-FRET ERalpha-LBD/SRC-Cy5 coactivator binding, 2 h; 100 = basal binding, no effect; coactivator binding (% of control), % at 25.6 µM; 86,000 tested, 1.3% active; AID 639; in the data active means activity above about 200%;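 further: binding measured in presence of low estradiol as agonist stimulus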
Large screens that a line does not name were inactive; [ ] = dose if it differs, or a comment.

CCCC(=O)NCc1ccc2c(c1)cc(C)n2C	none
COc1cc2c(cc1OC)C(c1ccc(-c3cc(Cl)ccc3Cl)o1)=NCC2	ERa coact pot 253[fluorescence artefact?]
Cc1cc2cc(CNC(=O)c3ccc(S(=O)(=O)N4CCOCC4)cc3)ccc2n1C	ERa coact pot 276[fluorescence artefact?]
COc1ccc(CCNC(=O)c2cc(-c3ccccc3OC)on2)cc1OC	ERa coact pot 236[fluorescence artefact?]
O=C(O)C[C@H](Sc1ccccc1)c1ccccc1	none (no result: PLK1 PBD inh, ERa coact inh, PLK1 kinase inh, ERb SRC1 inh, ERa coact pot)
COc1ccc(OC)c(C2/C(=C(/O)c3ccc(C)cc3)C(=O)C(=O)N2Cc2ccco2)c1 (stereo not given)	ERa coact inh 96[fluorescence artefact?] (no result: PLK1 PBD inh, PLK1 kinase inh)
COc1cc(C2Nc3cccc4cccc(c34)N2)cc(OC)c1O	ERa coact inh 53.7[fluorescence artefact?], ERb SRC1 inh 81.5[fluorescence artefact?]
CNc1oc(-c2ccc(Cl)cc2)nc1P(=O)(c1ccccc1)c1ccccc1	none (no result: Smad3 inh, ERa coact inh, ERb SRC1 inh, ERa coact pot)
CCOC(=O)C1=C(N)n2c(s/c(=C\c3cccnc3)c2=O)=C(C#N)C1c1cccnc1 (stereo not given)	ERa coact inh 51.6[fluorescence artefact?] (no result: PLK1 PBD inh, PLK1 kinase inh)
Cc1ccc2c(c1)N[C@H](c1ccc(C(=O)O)cc1)c1cccn1-2	none (no result: PLK1 PBD inh, ERa coact inh, PLK1 kinase inh, ERb SRC1 inh, ERa coact pot)
Cc1cc(NC(=O)CSc2ncnc3sc4c(c23)CCC(C)C4)no1 (stereo not given)	ERa coact pot 375[fluorescence artefact?] (no result: PLK1 PBD inh, PLK1 kinase inh)
CNc1nnc(-c2cc3cc(Cl)ccc3oc2=O)s1	ERa coact inh 66
CCCCCC(C)n1[nH]c(=O)cc1N (stereo not given)	none
CCN(CC)C(=O)Sc1cccc2cccnc12	none
COc1ccc2nc(SCC(=O)N3CCN(c4ccc(F)cc4)CC3)c(C#N)cc2c1	ERa coact pot 481[fluorescence artefact?]
Cc1cc2cc(CNC(=O)c3ccc(Br)o3)ccc2n1C	ERa coact inh 74[fluorescence artefact?] (no result: PLK1 PBD inh, PLK1 kinase inh)
Cc1cccc(N=C2NC(=O)/C(=C3/C(=O)N(C)c4ccccc43)S2)c1C	ERa coact inh 61
Cc1ccc(-c2nc3cccnc3o2)cc1NC(=O)COc1ccc(Cl)cc1C	ERa coact pot 210[fluorescence artefact?]
O=C(CSc1ncn(-c2ccccc2)n1)Nc1nccs1	none
Cc1ccc(-c2nn3c(C)nnc3s2)cc1NC(=O)c1ccc(-c2ccc(Cl)cc2Cl)o1	ERa coact inh 67.4[fluorescence artefact?] (no result: PLK1 PBD inh, PLK1 kinase inh)
S=c1sc2c(N3CCOCC3)ncnc2n1-c1ccccc1	PLK1 kinase inh 62
CC(=O)c1cc(C#N)c(SCC(=O)OC(C)C)nc1C	none
C=CCSc1nc2c(N)ncnc2n1[C@H]1O[C@H](CO)[C@@H](O)[C@@H]1O	none (no result: PLK1 PBD inh, ERa coact inh, PLK1 kinase inh, ERb SRC1 inh, ERa coact pot)
COc1ccc(-n2c(NC(=O)c3ccco3)c(C#N)c3nc4ccccc4nc32)cc1	none (no result: Smad3 inh, ERa coact inh, ERb SRC1 inh, ERa coact pot)
CCCc1[nH]nc2c1C(c1ccccc1OC)C(C#N)=C(N)O2 (stereo not given)	none
CC1Cc2ccccc2N1c1ncnc2nc[nH]c12 (stereo not given)	none (no result: PLK1 PBD inh, PLK1 kinase inh)
COc1ccc(N2CCN(C(=O)c3ccc(CS(=O)(=O)c4ccc(OC)cc4)o3)CC2)cc1	none
COc1cc(C2Nc3cccc4cccc(c34)N2)ccc1OC(C)=O	none
COc1ccc(-n2nc3c(c2NC(=O)c2cc4ccccc4oc2=O)CS(=O)(=O)C3)cc1	ERa coact inh 63, ERb SRC1 inh 66[fluorescence artefact?] (no result: PLK1 PBD inh, PLK1 kinase inh)
CN1CCN(C2=C(Cl)C(=O)C(c3cnc(N4CCCCC4)s3)=C(Cl)C2=O)CC1	ERb SRC1 inh 72[fluorescence artefact?]
CCC(=O)Nc1c(C#N)c2nc3ccccc3nc2n1C1CCCCC1	ERa coact inh 65[fluorescence artefact?]
Cc1ccc2nc(SCC(=O)c3cc(C)n(C)c3C)[nH]c2c1	none
Cc1nc(SCC(=O)Nc2ccc3c(c2)OCCO3)c2oc3ccccc3c2n1	ERa coact inh 79[fluorescence artefact?], ERa coact pot 732[fluorescence artefact?]
OCCN(CCO)c1ncnc2nc[nH]c12	none (no result: PLK1 PBD inh, ERa coact inh, PLK1 kinase inh, ERb SRC1 inh, ERa coact pot)
COC(=O)CSc1nc2cc(C)cc(C)c2cc1C#N	ERa coact pot 210
CCOC(=O)[C@@H](O)Cc1cnc2ccccc2n1	none (no result: PLK1 PBD inh, ERa coact inh, PLK1 kinase inh, ERb SRC1 inh, ERa coact pot)
Ic1ccc2c(c1)N(c1ccccc1)c1cc(Nc3ccc4nc5ccc(I)cc5[n+](-c5ccccc5)c4c3)ccc1N2	Smad3 inh 90 (no result: PLK1 PBD inh, ERa coact inh, PLK1 kinase inh, ERb SRC1 inh, ERa coact pot)
COc1ccccc1NC(=O)Cn1c(=O)n2nc(C)nc2c2ccccc21	none
COc1cccc(-c2[nH]nc3c2C(c2ccoc2)C(C#N)=C(N)O3)c1 (stereo not given)	ERb SRC1 inh 58.4
c1ccc(-c2csc(Cc3nnc4n3CCCCC4)n2)cc1	none
